Consider 2 compounds from PubChem BioAssay (NCATS).

Test [1] is described as follows: AP1 Signaling Pathway (AID 357; active means well fitted curve in either direction with a large enough effect, not every such curve was filed as active;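 further: ME-180 reporter cells stimulated with EGF at its EC50 level; on the % scale 0 is the no-effect control and ±100 the full control effect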). The settings on record: ME-180 AP-1-bla reporter, EGF-induced, beta-lactamase ratio, 5 h. A digest of the protocol:
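First, ME-180 AP-1-bla cells were cultured overnight at 37 °C in low-serum Opti-MEM. Next, titrated compounds with EC50 EGF were incubated 5 hours. Finally, CCF4 was added for 2.5 hours and the 460/530 nm ratio recorded.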

Test [2] can be described thus: NFAT Signaling Pathway (AID 444; active means well fitted curve in either direction with a large enough effect, not every such curve was filed as active;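 further: carbachol stimulus at about its EC50 of 1 µM final; on the % scale 0 is the no-effect control and ±100 the full control effect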). The settings on record: Jurkat NFAT-bla M1, carbachol, beta-lactamase ratio, 5 h. In short, it runs like this:
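Jurkat cells carrying an NFAT-driven β-lactamase reporter and co-transfected muscarinic M1 receptor were treated with compound plus carbachol (1 uM final, an EC50 level) for 5 h at 37 °C. CCF4 loading followed for 1 h at RT; 460/530 nm ratio gave %activity.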

A short description of test [3]: Stat Signaling Pathway (AID 446; active means well fitted curve in either direction with a large enough effect, not every such curve was filed as active;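 further: ME-180 cervical cancer cells given 40 pM IL-6 alongside compound; SIE-controlled beta-lactamase reporter measured as 460/530 nm FRET emission ratio; on the % scale 0 is the no-effect control and ±100 the full control effect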). The settings on record: ME-180 (cervical carcinoma) SIE beta-lactamase reporter, IL-6 stimulated, 5 h. A digest of the protocol: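 FRET read-out (405 nm excitation, 460/530 nm emission) of a beta-lactamase reporter under a STAT-inducible element in ME-180 cervical carcinoma cells. Cells with compound receive 40 pM IL-6 for 5 h. Values are normalised to AC90 stimulation and AC90 JAK-inhibitor controls.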

The target of test [4] is Mitogen-activated protein kinase 10 (Mus musculus) (UniProt Q61831). Description: JNK3 AlphaScreen Assay (AID 530; active means well fitted curve in either direction with a large enough effect, not every such curve was filed as active;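 further: kinase came from lysate of stimulated human HepG2 cells; on the % scale 0 is the no-effect control and ±100 the full control effect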). The settings on record: JNK3 lysate, c-Jun phosphorylation; series mostly up to 57.1 µM. In short, it runs like this: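 Phosphorylation of biotinylated GST-cJun(1-79) at Ser73 is measured by AlphaScreen proximity luminescence. Enzyme is JNK3 in HepG2 lysates activated with interleukin-1beta and tumor necrosis factor alpha; ATP is 10 uM final.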
For orientation: Alpha assays give light when donor and acceptor beads are brought close together.

Test [5] addresses 3',5'-cyclic-AMP phosphodiesterase 4B (Homo sapiens) (UniProt Q07343). Nature of the test: qHTS Assay for Inhibitors of PDE-IV (AID 607; active means well fitted activation curve with a large enough effect in the main read-out, with a control signal flat, not every such curve was filed as active; further: % of control where 0% means no effect). The settings on record: HEK293 ACTOne CNG channel cells, membrane potential fluorescence; series mostly up to 22.9 µM. A digest of the protocol: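 Cell-based read-out of cAMP via a modified cyclic nucleotide-gated channel and membrane potential dye (535/590 nm) in HEK293 cells expressing PDE4 endogenously. Compounds tested up to 22.9 uM final; 100 uM RO 20-1724 reference.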
Background: qHTS replaces the single test concentration by a dilution series.

For test [6], the target named is Guanine nucleotide-binding protein G(i) subunit alpha-1 (Homo sapiens) (UniProt P63096). Nature of the test: qHTS Assay for Inhibitors of RGS12 GoLoco Motif Activity (Green Fluorophore) (AID 879).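 Further: 0% = labeled peptide with Gαi1 and full inhibition = labeled peptide alone without protein; negative values mean loss of peptide binding seen as reduced polarization.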 The settings on record: Galphai1/FITC-RGS12 GoLoco peptide, fluorescence polarization; series mostly up to 57.1 µM. In short, it runs like this:
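A drop in FITC polarization marked displacement of the FITC-tagged RGS12 GoLoco peptide (10 nM) from Gαi1 (50 nM). Compounds were incubated 10 min at room temperature in Tris pH 7.5 buffer containing 150 mM NaCl, 0.1 mM GDP and 0.05% NP40; unlabeled peptide titration served as control.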

Test [7] concerns the target Pyruvate kinase (Leishmania mexicana) (UniProt Q27686). Nature of the test: qHTS Validation Assay for Inhibitors of Leishmania Mexicana Pyruvate Kinase (AID 945).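 Further: 0% = DMSO only neutral control wells.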 The settings on record: purified L. mexicana pyruvate kinase, enzyme activity, E451W mutant enzyme; series mostly up to 57.5 µM. A digest of the protocol:
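Luminescent ATP detection (PKLight) after a 1 h room-temperature reaction of 0.2 nM LmPYK E451W mutant with 0.5 mM PEP and 0.1 mM ADP at pH 7.2. Activity is normalized to DMSO-only control wells.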

The target of test [8] is Pyruvate kinase PKM (Homo sapiens) (UniProt P14618). Nature of the test: qHTS Assay for Activators of Human Muscle Pyruvate Kinase (AID 954; active means well fitted curve in the direction sought with a large enough effect, not every such curve was filed as active;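 further: 0% = uninhibited enzyme and -100% = no enzyme or full thiadiazolimine inhibition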). The settings on record: purified human muscle pyruvate kinase, luciferase-coupled luminescence, 1 h; series mostly up to 57.5 µM. In short, it runs like this:
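ATP production by PKM2 detected via luciferase luminescence after 1 h room-temperature reaction (0.1 nM enzyme, PEP at Km 0.5 mM, ADP 0.1 mM, pH 7.2 imidazole buffer). Inhibition scaled to no-enzyme control; activation referenced to 0.3 nM enzyme wells.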

For test [9], the target named is alpha-glucosidase (Oryza sativa, rice) (UniProt Q653V4). Description: Counterscreen for Glucocerebrosidase Inhibitors: qHTS Assay for Rice alpha-Glucosidase at pH 5.0 (AID 997).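 Further: 0% = full activity with enzyme and -100% = basal without enzyme.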 The settings on record: rice alpha-glucosidase enzyme activity; series mostly up to 76.9 µM. In short, it runs like this: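 Endpoint fluorogenic assay at pH 5.0: compounds (0.7 nM to 77 uM) titrated against 4 nM rice enzyme and 400 uM 4-MU-alpha-glucoside for 20 min at room temperature; NaOH/glycine stop, read ex 365/em 440 nm, Hill-fitted AC50.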
Background: The purpose of a counterscreen is to sort out artefacts and off-target activity.

Test [10] can be described thus: qHTS Assay for Lipid Storage Modulators (AID 1519; calls by dose curve). The settings on record: Drosophila S3 cells, BODIPY lipid droplet/cell ratio, laser cytometry, cells loaded with oleic acid; for activity change, negative = inhibition: at 25.7 µM (top of the series). A digest of the protocol: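 Cells seeded at 5,000 per well were treated with compounds over a concentration series and loaded with oleic acid (400 uM, as added). Lipid droplet fluorescence (488 nm excitation, 500-530 nm channel) was read by laser-scanning cytometry and normalized to 20 uM Triacsin C.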

The target in test [11] is Ubiquitin carboxyl-terminal hydrolase 1 (Homo sapiens) (UniProt O94782). Description: Inhibitors of USP1/UAF1: Pilot qHTS (AID 504865).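 Further: rhodamine fluorescence freed from ubiquitin-rhodamine substrate followed over time; top concentration of the series differs between compounds; on the % scale 0 is the no-effect control and ±100 the full control effect; nearly all actives have a fitted effect of over 35% in size.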 The settings on record: purified USP1/UAF1, Ub-rhodamine cleavage fluorescence; series mostly up to 54.9 µM. In short, it runs like this:
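1nM USP1/UAF1 + cpd, 15 min RT; start w/ Ub-Rho 150nM final; kinetic FL 480/540 nm, 6 reads q60 s. Buffer 50mM HEPES pH 7.8, 0.5mM EDTA, 1mM TCEP, 0.01% Tween-20, 0.1 mg/ml BSA.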

In test [12] the target is Cytochrome P450 1A2 (Homo sapiens) (UniProt P05177). Description: p450-cyp1a2 (AID 410; calls by dose curve; further: potency means the concentration at half of the fitted maximal effect). The settings on record: recombinant CYP1A2, luciferin-ME demethylation, luminescence; series mostly up to 57 µM. In short, it runs like this: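 O-Demethylation of luciferin 6' methyl ether by human CYP1A2 is monitored as luciferase luminescence. Substrate sits at Km (100uM); enzyme is 20nM. Values are scaled to 57 uM furafylline as maximal inhibition.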

Test [13] concerns the target ATP-dependent 6-phosphofructokinase (Trypanosoma brucei brucei) (UniProt O15648). Nature of the test: qHTS Assay to Find Inhibitors of T. brucei phosphofructokinase: hit validation (AID 492961). The settings on record: T. brucei PFK, ADP-Glo luminescence; series mostly up to 24.3 µM. A digest of the protocol: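 Reaction: 0.1 M triethanolamine pH 8.0, 5 mM MgCl2, F6P 0.5 mM, ATP 0.1 mM, PFK 1.25 nM, 45 min RT. Read-out: ADP-Glo luminescence. Analysis: concentration-response fits, classed by r2 and efficacy.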

Test [14] has as its target Luciferin 4-monooxygenase (Photinus pyralis) (UniProt P08659). Description: Biochemical firefly luciferase enzyme assay for NPC (AID 624030).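 Further: purified P. pyralis luciferase at 10 nM with luciferin and ATP substrate; 0% = DMSO and -100% = full luciferase inhibition by PTC124 control; nearly all actives have a fitted effect of over 70% in size.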 The settings on record: purified P. pyralis luciferase, luminescence, 5 min; series mostly up to 58.6 µM. In short, it runs like this:
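Counter-screen for direct inhibition of the luciferase enzyme by approved-drug library compounds, run at 10 nM enzyme in 50 mM Tris acetate (final). Luminescence was read within 5 min of enzyme-buffer addition and normalized to PTC124 versus DMSO (0%).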

Test [15] in a line: qHTS profiling for inhibitors of Plasmodium falciparum proliferation (AID 504749).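 Further: 0% = DMSO vehicle and full inhibition = artemisinin control; nearly all actives have a fitted effect of over 60% in size.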 The settings on record: P. falciparum in erythrocytes, SYBR Green DNA, 72 h, at 28.7 µM (top of the series). In short, it runs like this:
(§1)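 Quantitative HTS: compounds pinned into medium, infected erythrocytes added (0.3% parasitemia, 2.5% hematocrit), 72 h culture at 37 C under 5% CO2. Saponin/Triton lysis with SYBR Green I, overnight RT, then fluorescence read.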

The subject of another test is AS120. Described as above. The settings on record: P. falciparum in erythrocytes, SYBR Green DNA, 72 h; series mostly up to 28.7 µM. A digest of the protocol: as §1
The next test relates to CP238. The description is as above. The settings on record: P. falciparum in erythrocytes, SYBR Green DNA, 72 h; series mostly up to 12.8 µM. In short, it runs like this:
as §1

In the next test the test system is FAB9. The description is as above. The settings on record: P. falciparum in erythrocytes, SYBR Green DNA, 72 h; series mostly up to 12.8 µM. A digest of the protocol:
as §1

Setting [16] is: measured here: cell count channel max response.
Where [17] appears, read: measured here: lipid channel max response.

Values joined by “and” are separate entries in the source; they are usually repeats but may differ in a detail not shown here. Identical values can stand only once. Inconclusive results are not listed. Active and inactive are the calls of the source. Unless noted, the call rests on the fitted dose curve; in most records, active means well fitted curve in the direction sought with a large enough effect; inconclusive means small, poorly fitted or top-dose-only effect, or another doubt; inactive means no such curve, though single readings can be large; an effect the other way counts as inactive or inconclusive.

Sequence of 3',5'-cyclic-AMP phosphodiesterase 4B (Homo sapiens) (Q07343 whole entry, looked up): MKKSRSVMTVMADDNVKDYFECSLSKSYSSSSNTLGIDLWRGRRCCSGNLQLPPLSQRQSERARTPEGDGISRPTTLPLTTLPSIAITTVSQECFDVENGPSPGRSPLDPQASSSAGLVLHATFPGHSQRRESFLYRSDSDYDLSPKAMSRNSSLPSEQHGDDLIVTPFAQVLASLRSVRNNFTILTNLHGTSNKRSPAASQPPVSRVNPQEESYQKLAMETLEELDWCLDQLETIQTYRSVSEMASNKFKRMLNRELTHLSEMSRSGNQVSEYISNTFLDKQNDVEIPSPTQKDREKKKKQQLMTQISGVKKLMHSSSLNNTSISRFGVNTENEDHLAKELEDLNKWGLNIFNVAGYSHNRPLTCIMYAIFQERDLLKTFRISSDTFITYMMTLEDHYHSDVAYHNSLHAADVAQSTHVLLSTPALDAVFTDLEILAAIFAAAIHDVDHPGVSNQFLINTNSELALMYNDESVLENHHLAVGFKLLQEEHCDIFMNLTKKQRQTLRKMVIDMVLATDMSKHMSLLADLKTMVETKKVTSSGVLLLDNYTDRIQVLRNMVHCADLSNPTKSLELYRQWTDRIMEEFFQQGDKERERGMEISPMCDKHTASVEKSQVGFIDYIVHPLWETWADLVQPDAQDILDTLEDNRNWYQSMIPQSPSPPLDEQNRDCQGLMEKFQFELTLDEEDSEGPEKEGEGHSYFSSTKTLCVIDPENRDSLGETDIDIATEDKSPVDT
Sequence of Ubiquitin carboxyl-terminal hydrolase 1 (Homo sapiens) (O94782 whole entry, looked up): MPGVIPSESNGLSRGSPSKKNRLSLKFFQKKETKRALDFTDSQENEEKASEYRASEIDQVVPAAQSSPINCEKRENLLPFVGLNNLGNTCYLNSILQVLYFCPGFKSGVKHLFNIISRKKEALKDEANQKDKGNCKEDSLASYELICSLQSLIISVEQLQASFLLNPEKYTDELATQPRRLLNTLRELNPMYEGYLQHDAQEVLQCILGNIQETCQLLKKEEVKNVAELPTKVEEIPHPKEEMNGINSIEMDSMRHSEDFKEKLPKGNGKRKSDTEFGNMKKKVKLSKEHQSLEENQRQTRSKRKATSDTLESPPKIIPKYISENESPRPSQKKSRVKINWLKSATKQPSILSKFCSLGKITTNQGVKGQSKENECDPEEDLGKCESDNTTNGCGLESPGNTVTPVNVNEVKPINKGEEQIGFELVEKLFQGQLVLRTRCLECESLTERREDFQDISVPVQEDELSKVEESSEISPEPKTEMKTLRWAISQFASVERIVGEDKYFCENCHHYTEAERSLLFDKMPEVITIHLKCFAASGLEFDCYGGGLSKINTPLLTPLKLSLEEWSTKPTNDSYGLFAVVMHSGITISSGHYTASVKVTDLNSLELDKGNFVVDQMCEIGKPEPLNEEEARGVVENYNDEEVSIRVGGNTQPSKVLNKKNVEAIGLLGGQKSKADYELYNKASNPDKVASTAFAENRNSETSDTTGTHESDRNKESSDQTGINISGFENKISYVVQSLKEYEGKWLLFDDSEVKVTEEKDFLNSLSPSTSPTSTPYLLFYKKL
Sequence of Guanine nucleotide-binding protein G(i) subunit alpha-1 (Homo sapiens) (P63096 whole entry, looked up): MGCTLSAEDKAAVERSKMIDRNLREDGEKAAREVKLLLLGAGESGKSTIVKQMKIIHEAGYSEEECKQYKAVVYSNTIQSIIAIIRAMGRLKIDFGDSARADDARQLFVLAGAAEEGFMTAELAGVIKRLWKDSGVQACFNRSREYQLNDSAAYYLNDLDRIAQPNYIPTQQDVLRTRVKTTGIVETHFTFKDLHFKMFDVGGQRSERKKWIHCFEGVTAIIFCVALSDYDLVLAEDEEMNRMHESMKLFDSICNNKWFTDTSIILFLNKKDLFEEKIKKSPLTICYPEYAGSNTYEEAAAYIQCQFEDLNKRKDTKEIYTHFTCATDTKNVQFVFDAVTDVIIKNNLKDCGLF
Sequence of Pyruvate kinase PKM (Homo sapiens) (P14618 whole entry, looked up): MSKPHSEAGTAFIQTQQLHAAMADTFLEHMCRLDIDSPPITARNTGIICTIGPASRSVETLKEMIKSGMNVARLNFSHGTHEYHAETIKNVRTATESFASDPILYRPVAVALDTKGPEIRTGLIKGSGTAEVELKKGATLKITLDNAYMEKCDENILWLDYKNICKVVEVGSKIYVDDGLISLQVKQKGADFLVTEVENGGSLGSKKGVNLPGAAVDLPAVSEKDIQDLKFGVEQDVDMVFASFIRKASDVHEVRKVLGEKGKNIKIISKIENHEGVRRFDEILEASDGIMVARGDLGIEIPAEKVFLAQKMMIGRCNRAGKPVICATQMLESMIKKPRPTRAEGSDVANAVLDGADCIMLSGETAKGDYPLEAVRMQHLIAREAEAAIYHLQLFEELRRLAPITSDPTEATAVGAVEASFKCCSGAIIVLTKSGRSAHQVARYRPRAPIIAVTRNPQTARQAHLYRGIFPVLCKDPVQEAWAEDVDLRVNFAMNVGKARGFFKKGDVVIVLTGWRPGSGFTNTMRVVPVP
Sequence of Pyruvate kinase (Leishmania mexicana) (Q27686 2-499 E452W): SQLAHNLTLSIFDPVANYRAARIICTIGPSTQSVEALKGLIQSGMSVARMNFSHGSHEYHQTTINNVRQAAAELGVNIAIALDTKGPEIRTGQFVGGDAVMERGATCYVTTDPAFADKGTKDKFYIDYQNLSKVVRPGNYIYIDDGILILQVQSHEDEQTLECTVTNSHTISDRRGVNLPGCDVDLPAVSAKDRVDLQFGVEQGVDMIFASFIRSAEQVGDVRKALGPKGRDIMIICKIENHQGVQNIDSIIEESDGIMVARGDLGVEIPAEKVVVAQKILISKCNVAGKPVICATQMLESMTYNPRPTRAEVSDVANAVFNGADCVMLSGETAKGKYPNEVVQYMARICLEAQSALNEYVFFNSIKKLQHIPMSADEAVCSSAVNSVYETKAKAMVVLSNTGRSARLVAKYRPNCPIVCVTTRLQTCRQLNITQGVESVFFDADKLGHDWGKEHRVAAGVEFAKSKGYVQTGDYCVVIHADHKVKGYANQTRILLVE
Sequence of Cytochrome P450 1A2 (Homo sapiens) (P05177 whole entry, looked up): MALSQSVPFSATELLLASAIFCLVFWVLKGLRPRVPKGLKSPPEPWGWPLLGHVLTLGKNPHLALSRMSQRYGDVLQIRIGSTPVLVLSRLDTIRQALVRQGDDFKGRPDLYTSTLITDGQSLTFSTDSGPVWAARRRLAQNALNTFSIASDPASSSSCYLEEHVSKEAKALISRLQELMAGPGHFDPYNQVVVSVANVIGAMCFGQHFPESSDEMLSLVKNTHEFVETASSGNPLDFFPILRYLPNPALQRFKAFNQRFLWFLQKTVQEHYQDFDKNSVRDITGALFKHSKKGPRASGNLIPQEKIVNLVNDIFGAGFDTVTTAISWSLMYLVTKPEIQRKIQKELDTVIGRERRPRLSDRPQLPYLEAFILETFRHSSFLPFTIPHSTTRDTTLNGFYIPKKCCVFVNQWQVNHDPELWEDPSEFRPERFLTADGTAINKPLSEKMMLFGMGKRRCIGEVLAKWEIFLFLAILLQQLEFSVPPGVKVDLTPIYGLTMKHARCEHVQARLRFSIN
Sequence of Luciferin 4-monooxygenase (Photinus pyralis) (P08659 whole entry, looked up): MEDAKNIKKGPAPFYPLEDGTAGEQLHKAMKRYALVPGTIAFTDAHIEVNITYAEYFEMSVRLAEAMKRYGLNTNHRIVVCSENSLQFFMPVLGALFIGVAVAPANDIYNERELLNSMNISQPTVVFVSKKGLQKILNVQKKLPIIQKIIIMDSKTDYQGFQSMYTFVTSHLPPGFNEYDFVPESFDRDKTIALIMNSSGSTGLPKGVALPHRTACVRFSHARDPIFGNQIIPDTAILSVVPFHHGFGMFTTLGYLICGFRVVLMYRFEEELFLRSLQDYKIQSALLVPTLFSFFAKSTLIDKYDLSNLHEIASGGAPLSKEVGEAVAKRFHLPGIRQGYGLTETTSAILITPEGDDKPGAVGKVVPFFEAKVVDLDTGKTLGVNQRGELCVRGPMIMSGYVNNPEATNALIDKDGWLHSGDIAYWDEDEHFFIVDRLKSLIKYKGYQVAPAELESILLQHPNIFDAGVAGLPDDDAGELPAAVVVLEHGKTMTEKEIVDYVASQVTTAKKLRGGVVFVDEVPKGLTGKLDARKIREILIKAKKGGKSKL
Sequence of ATP-dependent 6-phosphofructokinase (Trypanosoma brucei brucei) (O15648 whole entry, looked up): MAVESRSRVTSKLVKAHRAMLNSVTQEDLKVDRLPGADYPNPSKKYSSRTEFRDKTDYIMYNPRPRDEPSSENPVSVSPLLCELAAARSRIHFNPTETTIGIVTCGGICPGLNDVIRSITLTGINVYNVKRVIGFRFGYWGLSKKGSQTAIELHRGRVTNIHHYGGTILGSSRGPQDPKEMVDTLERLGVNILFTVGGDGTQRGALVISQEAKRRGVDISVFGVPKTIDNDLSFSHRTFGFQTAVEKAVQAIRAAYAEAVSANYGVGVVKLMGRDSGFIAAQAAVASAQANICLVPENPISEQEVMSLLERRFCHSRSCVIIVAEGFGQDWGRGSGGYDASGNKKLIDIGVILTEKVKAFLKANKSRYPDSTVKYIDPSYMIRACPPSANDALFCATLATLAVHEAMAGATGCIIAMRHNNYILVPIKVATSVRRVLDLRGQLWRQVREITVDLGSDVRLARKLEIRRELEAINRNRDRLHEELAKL

Consider `CC1=C(C(=O)O)N2C(=O)[C@@H](NC(=O)[C@@H](N)c3ccccc3)[C@@H]2SC1`, for which the activity change, negative = inhibition is 16.3% (inactive) in test [1] (at 17.2 µM (top of the series)); 11% (inactive) in test [1] (at 38 µM (top of the series)); -9.84% (inactive) in test [2] (at 17.2 µM (top of the series)); -0.753% (inactive) in test [2] (at 38 µM (top of the series)); -1.09% (inactive) in test [10]. The activity, negative = inhibition in test [3] (at 17.2 µM (top of the series)) was 10.2% (inactive); in test [3] (at 38 µM (top of the series)), 30.7% (inactive). Moreover, the Potency result in test [4], in [5], in test [6] and in [11] was “inactive” in each case. The compound was classed as inactive in test [7], in [8] and in test [9]. For the same compound, the figures for the max response in test [10] (setting [16]) and in test [10] (setting [17]) were 0.948% and -0.484%, respectively.
Consider `CC[C@H](NC(C)C)[C@H](O)c1ccc(O)c(O)c1`, for which the activity change, negative = inhibition in test [1] (at 17.2 µM (top of the series)) was -20.6% (inactive); in test [1] (at 38 µM (top of the series)) it was -15.3% (inactive); in [2] (at 7.69 µM (top of the series) unless noted) it was -6.46% [at 17.2 µM] (inactive); in test [10], -0.896% (inactive). For the same compound, the Potency in test [12] was 15.8 µM (active) and 12.6 µM (active). Further, the activity, negative = inhibition in test [3] (at 17.2 µM (top of the series)) was 3.17% (inactive); in [3] (at 38 µM (top of the series)), -26.1% (inactive); in [15] (parasite line A), 4.3% (inactive); in [15] (parasite line B) it was -2.19% (inactive). In addition, the Potency entry (in [4]; in test [5]; in [6]; in test [11]; in the test on AS120; in the test on CP238) was “inactive” in each case. For the same compound, the Potency entry in the test with FAB9 is “inactive”. Also, the result in [7], in test [8], in [9], in test [13] and in [14] was inactive. The max response is -4.02% in test [10] (setting [16]) and -11.2% in [10] (setting [17]).
